# Laboratory results from PubChem BioAssay (Tox21).
# Where “and” joins values, the source holds several entries; their conditions need not be identical. Equal values may be shown once. Results filed as inconclusive are left out. Entries that show only a call come without a potency. A structure can be active in one record and inactive in another. Calls of active or inactive are those of the source. Unless noted, calls come from the whole dose curve; as a rule, active = well fitted curve in the direction sought with a large enough effect in the repeat runs; inconclusive = weak or mixed curves; inactive = no such curve, though single readings can be large; an effect the other way counts as inactive or inconclusive.
# Experiments:
# [1] = qHTS assay to identify small molecule agonists of the estrogen receptor alpha (ER-alpha) signaling pathway in the presence of an antagonist - cell viability counter screen (AID 1259386);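 note: cells exposed to compounds for 22 h at 37 °C before the viability read; nearly all actives have a fitted effect of over 30% in size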; note: potency is the fitted concentration of half-maximal effect
# In short: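 Read-out: CellTiter-Fluor fluorescence after 1hr reagent incubation, measured in the same wells as the luciferase readout. VM7Luc4E2 cells were exposed to 15 compound concentrations with 10.0nM ICI-182,780 for 22hr at 37C.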
# [2] = qHTS assay to identify small molecule antagonists of the progesterone receptor (PR) signaling pathway - cell viability counter screen (AID 1346798); note: series mostly up to about 92 µM; nearly all actives have a fitted effect of over 50% in size
# In short: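 ATP content as viability readout: CellTiter-Glo luminescence, 30 min room temperature, in PR-UAS-bla HEK293T cells after 16 hr compound/R5020 treatment at 37C and 5% CO2.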
# [3] = qHTS assay to identify small molecule agonists of the progesterone receptor (PR) signaling pathway - cell viability counter screen (AID 1346799; calls by dose curve; note: nearly all actives have a fitted effect of over 45% in size)
# In short: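 Cytotoxicity in PR-bla HEK293T cells: 16 h compound, 37C; CellTiter-Glo added post-FRET read; luminescence after 30 min RT.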
# [4] = qHTS assay to identify small molecule agonists of the TGF-beta/Smad signaling pathway - cell viability counter screen (AID 1346829); note: top concentration of the series differs between compounds; nearly all actives have a fitted effect of over 45% in size
# In short: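 Tox21 qHTS format: SBE-bla HEK 293T cells treated with DMSO-dissolved compounds for 5 hr; CellTiter-Glo luminescence after 30 min at room temperature.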
# [5] = qHTS assay to identify small molecule agonists of the TGF-beta/Smad signaling pathway (AID 1346859; active = well fitted activation curve with a large enough effect in the signal ratio in the repeat runs, not every such curve was filed as active; the % refers to the signal ratio; note: series mostly up to about 77 µM)
# In short: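 Stable Smad binding element-beta-lactamase HEK 293T cells; 5 hr compound exposure at 37 C under 5% CO2; 2 hr room-temperature substrate step; fluorescence excited at 405 nm, collected at 460 nm and 530 nm.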
# [6] = target: Thyrotropin-releasing hormone receptor (Homo sapiens) (UniProt P34981); experiment: qHTS assay to identify small molecule antagonists of the thyrotropin-releasing hormone receptor (TRHR) signaling pathway (AID 1346877; active = well fitted inhibition curve with a large enough effect in the repeat runs, not every such curve was filed as active; note: series mostly up to about 51 µM)
# In short: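 HEK293/TRHR cells, 18 h, 37 °C; Ca2+ dye 2 h; cpd 5 min RT; TRH 1 nM final; fluorescence read 3 min, 1 s intervals; 15 concs, triplicate.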
# [7] = target: Thyrotropin-releasing hormone receptor (Homo sapiens) (UniProt P34981); experiment: qHTS assay to identify small molecule agonists of the thyrotropin-releasing hormone receptor (TRHR) signaling pathway (AID 1346891; calls by dose curve;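 note: HEK293 cells expressing TRHR with calcium dye readout; series mostly up to about 58 µM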)
# In short: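 In 1536-format, 1500 TRHR-Hek293 cells per well grew 18 h, took up calcium dye for 2 h at 37 °C, received compound, and were read kinetically; 15-point titrations, triplicates.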
# [8] = Human pregnane X receptor (PXR) small molecule agonists, qHTS cell viability counter screen (AID 1346977); note: nearly all actives have a fitted effect of over 50% in size; note: potency is the fitted concentration of half-maximal effect
# In short: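 Readout is CellTiter-Fluor fluorescence from PXR-Luc HepG2 cells. Plated cells rested 5hr, then were treated with compounds for 24hr at 37C and 5% CO2, with reagent present during the last hour.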
# [9] = Caspase-3/7 induction in HepG2 cells by small molecules, qHTS assay (AID 1346978); note: nearly all actives have a fitted effect of over 15% in size; note: potency is the fitted concentration of half-maximal effect
# In short: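 Caspase-3/7 induction was measured by Caspase-Glo 3/7 luminescence (30 min, room temperature) after a 17 hr compound exposure of wild-type HepG2 cells seeded at 2,000 per well and pre-incubated 5 hr.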
# [10] = Caspase-3/7 induction in CHO-K1 cells by small molecules, qHTS cell viability counter screen (AID 1346979); note: nearly all actives have a fitted effect of over 35% in size; note: potency is the fitted concentration of half-maximal effect
# In short: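 To flag cytotoxic compounds, treated CHO-K1 wild-type cells were given CellTiter-Fluor at 16hr and read fluorescently after 1hr at 37C; the caspase-3/7 luminescence was measured in these same wells.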
# [11] = target: Nuclear receptor subfamily 1 group I member 2 (Homo sapiens) (UniProt O75469); experiment: Human pregnane X receptor (PXR) small molecule agonists, qHTS assay (AID 1346982); note: nearly all actives have a fitted effect of over 35% in size; note: potency is the fitted concentration of half-maximal effect
# In short: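 HepG2 PXR-Luc reporter line, 5% charcoal-stripped FBS; 5 hr pre-incubation, compound (DMSO) 24 hr at 37 C/5% CO2; ONE-Glo 30 min RT; luminescence read-out.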
# [12] = target: Acetylcholinesterase (Homo sapiens) (UniProt P22303); experiment: Acetylcholinesterase (AChE) small molecule antagonists: colormetric cell-based qHTS assay (AID 1347395; calls by dose curve; note: nearly all actives have a fitted effect of over 30% in size; note: potency is the fitted concentration of half-maximal effect)
# In short: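 Neuroblastoma line SH-SY5Y supplied the enzyme; cells were preincubated with compound for 30 min at 37 C and 5% CO2. Acetylthiocholine with DTNB was then added for 90 min at 37 C, and thiocholine was measured by colour.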
# [13] = target: Progesterone receptor (Homo sapiens) (UniProt P06401); experiment: qHTS assay to identify small molecule agonists of the progesterone receptor (PR) signaling pathway (AID 1346784; calls by dose curve; note: nearly all actives have a fitted effect of over 30% in size)
# In short: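 Using charcoal-stripped serum (2%) to limit endogenous steroids, PR-UAS-bla HEK 293T cells received compounds for 16 hr at 37C after 6 hr plating; beta-lactamase FRET fluorescence was recorded following 2 hr substrate loading at room temperature.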
# [14] = target: Progesterone receptor (Homo sapiens) (UniProt P06401); experiment: qHTS assay to identify small molecule antagonists of the progesterone receptor (PR) signaling pathway (AID 1346795; active = well fitted inhibition curve with a large enough effect in the signal ratio in the repeat runs, not every such curve was filed as active; the % refers to the signal ratio; note: potency is the fitted concentration of half-maximal effect)
# In short: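 Inhibition of R5020-induced (1 nM final) beta-lactamase reporter signal in PR-UAS-bla HEK293T cells was scored by FRET fluorescence after overnight (16 hr) compound treatment.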
# [15] = Caspase-3/7 induction in HepG2 cells by small molecules, qHTS cell viability counter screen (AID 1346981); note: nearly all actives have a fitted effect of over 30% in size; note: potency is the fitted concentration of half-maximal effect
# In short: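 Fluorescence read-out of live-cell protease activity (CellTiter-Fluor) after 1 hr with reagent. This was measured in the same wells as the caspase-3/7 luminescence, on HepG2 cells exposed to DMSO-dissolved compounds for 16 hr at 37 C.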
# [16] = qHTS assay to identify small molecule antagonists of the TGF-beta/Smad signaling pathway - cell viability counter screen (AID 1346824); note: nearly all actives have a fitted effect of over 50% in size
# In short: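 Cytotoxicity counter-screen run in the same wells as the beta-lactamase Smad reporter read: CellTiter-Glo luminescence after 30 min at room temperature. HEK 293T SBE-bla cells had 5 hr compound exposure at 37 C with TGF-beta1 (0.25 ng/mL stock).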
# [17] = Caspase-3/7 induction in CHO-K1 cells by small molecules, qHTS assay (AID 1346980); note: nearly all actives have a fitted effect of over 15% in size
# In short: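 Luminescent Caspase-Glo 3/7 read (30min, room temperature) quantified apoptosis induction. Cells were wild-type CHO-K1, treated with compound for 17hr at 37 C and 5% CO2.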
# [18] = target: Nuclear receptor subfamily 1 group I member 2 (Rattus norvegicus) (UniProt Q9R1A7); experiment: Rat pregnane X receptor (rPXR) activation by small molecules, qHTS assay (AID 1346983); conditions: rPXR luciferase reporter cells, One-Glo luminescence, 24 h; stronger effect = higher value; note: nearly all actives have a fitted effect of over 20% in size
# In short: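 Luminescent readout (One-Glo luciferase, 30 min room temperature) followed 24 hr compound treatment at 37 C of rPXR cells plated 2,000 per well and preincubated 5hr; qHTS format with compounds delivered in DMSO.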
# [19] = target: Nuclear receptor subfamily 1 group I member 2 (Homo sapiens) (UniProt O75469); experiment: CYP3A4 induction through human pregnane X receptor (PXR) by small molecules, qHTS assay (AID 1346984); note: nearly all actives have a fitted effect of over 40% in size
# In short: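 HepG2-derived DPX-2 line carrying PXR plus a CYP3A4-promoter luciferase reporter; cells plated 5 hr, compound-exposed 24 hr at 37C. CYP3A4 activity probed with 3uM (final) Luciferin-IPA for 3hr, then luciferase read after One-Glo.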
# [20] = target: Nuclear receptor subfamily 1 group I member 2 (Homo sapiens) (UniProt O75469); experiment: Human pregnane X receptor (PXR) activation by small molecules, qHTS assay (AID 1346985); note: nearly all actives have a fitted effect of over 40% in size
# In short: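 DPX-2 cells (HepG2 co-transfected with a PXR response element and a CYP3A4-promoter luciferase construct) were seeded at 2,000 per well, rested 5 hr at 37C, then exposed to DMSO-dissolved compounds for 24 hr. Activation was read as luciferase luminescence.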
# Nuclear receptor subfamily 1 group I member 2 (Homo sapiens), sequence (O75469 whole entry, looked up): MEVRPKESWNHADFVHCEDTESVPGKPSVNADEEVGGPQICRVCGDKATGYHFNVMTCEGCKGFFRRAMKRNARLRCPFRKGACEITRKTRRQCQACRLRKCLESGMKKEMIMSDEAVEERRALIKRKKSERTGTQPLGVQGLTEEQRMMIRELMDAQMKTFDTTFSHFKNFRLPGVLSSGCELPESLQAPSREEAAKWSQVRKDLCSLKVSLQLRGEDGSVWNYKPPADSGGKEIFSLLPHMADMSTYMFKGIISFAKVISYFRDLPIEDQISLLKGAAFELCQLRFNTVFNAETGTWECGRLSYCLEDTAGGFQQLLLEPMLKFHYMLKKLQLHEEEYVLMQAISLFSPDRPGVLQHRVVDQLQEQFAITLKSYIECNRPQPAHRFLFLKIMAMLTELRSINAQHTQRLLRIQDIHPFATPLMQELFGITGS
# Progesterone receptor (Homo sapiens), sequence (P06401 whole entry, looked up): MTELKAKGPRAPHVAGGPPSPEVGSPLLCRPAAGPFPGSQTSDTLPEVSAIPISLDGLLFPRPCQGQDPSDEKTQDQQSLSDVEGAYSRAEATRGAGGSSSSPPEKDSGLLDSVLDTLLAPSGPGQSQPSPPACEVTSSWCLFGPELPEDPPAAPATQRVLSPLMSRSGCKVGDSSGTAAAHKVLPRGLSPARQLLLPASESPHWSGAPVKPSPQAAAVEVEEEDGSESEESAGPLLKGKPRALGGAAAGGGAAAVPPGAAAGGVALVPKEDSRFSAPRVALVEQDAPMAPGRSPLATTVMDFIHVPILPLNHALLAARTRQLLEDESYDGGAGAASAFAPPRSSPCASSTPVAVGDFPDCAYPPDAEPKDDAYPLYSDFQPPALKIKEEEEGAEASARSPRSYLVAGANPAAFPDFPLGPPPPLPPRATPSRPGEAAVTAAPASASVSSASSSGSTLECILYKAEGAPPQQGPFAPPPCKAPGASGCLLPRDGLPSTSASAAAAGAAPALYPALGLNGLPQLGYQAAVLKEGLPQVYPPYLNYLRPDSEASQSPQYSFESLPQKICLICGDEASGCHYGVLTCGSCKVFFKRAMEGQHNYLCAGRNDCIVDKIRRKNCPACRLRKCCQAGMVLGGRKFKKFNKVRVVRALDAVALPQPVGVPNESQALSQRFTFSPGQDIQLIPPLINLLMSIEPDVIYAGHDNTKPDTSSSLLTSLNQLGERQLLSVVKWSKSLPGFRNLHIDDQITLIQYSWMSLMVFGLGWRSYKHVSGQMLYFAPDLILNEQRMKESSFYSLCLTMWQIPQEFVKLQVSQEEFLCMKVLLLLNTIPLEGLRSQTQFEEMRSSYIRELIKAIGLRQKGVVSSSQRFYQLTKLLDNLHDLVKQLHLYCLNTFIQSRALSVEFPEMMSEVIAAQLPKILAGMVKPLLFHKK
# Thyrotropin-releasing hormone receptor (Homo sapiens), sequence (P34981 whole entry, looked up): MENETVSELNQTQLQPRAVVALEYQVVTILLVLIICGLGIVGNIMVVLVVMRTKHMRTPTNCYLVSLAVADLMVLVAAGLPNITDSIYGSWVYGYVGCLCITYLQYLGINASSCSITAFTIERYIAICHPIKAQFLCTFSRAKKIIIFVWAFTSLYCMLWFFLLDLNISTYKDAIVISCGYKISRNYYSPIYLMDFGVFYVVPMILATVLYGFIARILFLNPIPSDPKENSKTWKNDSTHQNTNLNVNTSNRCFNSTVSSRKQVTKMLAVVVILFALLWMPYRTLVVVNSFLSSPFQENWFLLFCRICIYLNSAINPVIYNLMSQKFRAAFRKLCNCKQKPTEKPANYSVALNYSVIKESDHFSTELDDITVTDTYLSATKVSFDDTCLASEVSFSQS
# Acetylcholinesterase (Homo sapiens), sequence (P22303 whole entry, looked up): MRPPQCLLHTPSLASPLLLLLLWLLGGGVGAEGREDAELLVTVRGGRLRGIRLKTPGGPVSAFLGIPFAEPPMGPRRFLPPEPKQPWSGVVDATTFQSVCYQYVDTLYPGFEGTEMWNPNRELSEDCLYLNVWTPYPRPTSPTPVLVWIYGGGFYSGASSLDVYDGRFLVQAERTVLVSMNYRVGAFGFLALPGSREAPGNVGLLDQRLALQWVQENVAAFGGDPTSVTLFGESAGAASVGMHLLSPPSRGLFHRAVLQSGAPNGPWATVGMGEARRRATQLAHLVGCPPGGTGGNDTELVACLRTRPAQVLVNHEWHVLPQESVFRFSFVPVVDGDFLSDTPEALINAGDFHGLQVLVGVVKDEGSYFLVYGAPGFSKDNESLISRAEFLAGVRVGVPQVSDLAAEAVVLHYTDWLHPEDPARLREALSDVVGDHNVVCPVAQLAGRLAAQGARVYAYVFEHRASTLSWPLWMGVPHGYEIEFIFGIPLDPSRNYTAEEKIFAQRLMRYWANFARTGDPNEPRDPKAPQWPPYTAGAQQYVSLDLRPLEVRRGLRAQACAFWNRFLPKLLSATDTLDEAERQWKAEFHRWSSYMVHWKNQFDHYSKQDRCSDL
# Nuclear receptor subfamily 1 group I member 2 (Rattus norvegicus), sequence (Q9R1A7 whole entry, looked up): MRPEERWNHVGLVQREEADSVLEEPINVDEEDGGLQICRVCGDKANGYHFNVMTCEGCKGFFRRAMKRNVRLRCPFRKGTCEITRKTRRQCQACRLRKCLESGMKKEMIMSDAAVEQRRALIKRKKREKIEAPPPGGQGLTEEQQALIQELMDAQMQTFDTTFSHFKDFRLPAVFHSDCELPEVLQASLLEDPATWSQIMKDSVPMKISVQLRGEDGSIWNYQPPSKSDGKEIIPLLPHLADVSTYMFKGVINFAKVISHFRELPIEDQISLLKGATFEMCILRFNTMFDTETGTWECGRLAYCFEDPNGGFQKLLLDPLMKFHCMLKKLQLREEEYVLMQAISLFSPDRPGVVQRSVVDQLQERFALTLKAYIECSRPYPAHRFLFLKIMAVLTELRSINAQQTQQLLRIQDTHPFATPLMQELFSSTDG
SMILES,Potency [1],Potency [2],Potency [3],Potency [4],outcome [5],Potency [6],Potency [7],Potency [8],Potency [9],Potency [10],Potency [11],Potency [12],Potency [13],Potency [14],Potency [15],Potency [16],Potency [17],max activation [18],outcome [19],outcome [20]
CCCCCCOC(=O)c1ccccc1C(=O)OCCCCCC,inactive,inactive,inactive,inactive,inactive,inactive,inactive,inactive,inactive,inactive,55.6 µM (active) and inactive,inactive,,,,,,,,
CCC(C)(c1ccc(O)cc1)c1ccc(O)cc1,inactive,,,inactive,inactive,,inactive,inactive,inactive,61.1 µM (active),12.2 µM (active) and 5.45 µM (active),inactive,inactive,4.32 µM (active),inactive,,,,,
CCOCN(C(=O)CCl)c1c(C)cccc1CC,inactive,inactive,inactive,inactive,,,inactive,,inactive,57.7 µM (active),2.58 µM (active),33.6 µM (active) and inactive,inactive,,,inactive,inactive,,,
c1ccc(P(c2ccccc2)c2ccccc2)cc1,inactive,inactive,inactive,inactive,inactive,,inactive,inactive,inactive,inactive,55.5 µM (active) and 30.6 µM (active),inactive,inactive,,inactive,,inactive,,,
O=c1oc2ccccc2c(O)c1C(CC(O)c1ccc(-c2ccc(Br)cc2)cc1)c1ccccc1 (centres undefined),inactive,,,inactive,,,inactive,inactive,inactive,inactive,inactive,inactive,inactive,,,,,-5.73% (inactive),inactive,inactive
Nc1ccc(Cl)cc1N,inactive,inactive,inactive,inactive,,inactive,inactive,inactive,22.6 µM (active) and 8.89 µM (active),,31.9 µM (active) and 4.33 µM (active),inactive,inactive,,,,inactive,,,
Cc1cccc(N)c1N,inactive,inactive,inactive,inactive,inactive,inactive,inactive,inactive,inactive,inactive,26.4 µM (active) and 54.5 µM (active),inactive,inactive,,,inactive,inactive,,,
CCCCC(CC)COC(=O)Cl (centres undefined),inactive,inactive,inactive,inactive,inactive,inactive,inactive,inactive,inactive,inactive,inactive,inactive,,,,,inactive,,,
CCCCCCCCC(=O)NCc1ccc(O)c(OC)c1,inactive,,,inactive,inactive,,,inactive,inactive,inactive,27.3 µM (active) and inactive,inactive,inactive,48.6 µM (active),,inactive,,,,
CCCCOCCOP(=O)(OCCOCCCC)OCCOCCCC,inactive,inactive,inactive,inactive,inactive,,,inactive,inactive,,10.9 µM (active) and 19.3 µM (active),inactive,inactive,,,inactive,inactive,,,
CC1(C)C(C=C(Cl)Cl)C1C(=O)OC(C#N)c1cccc(Oc2ccccc2)c1 (centres undefined),inactive,inactive,inactive,inactive,inactive,,inactive,inactive,inactive,,2.73 µM (active),inactive,inactive,,inactive,,inactive,,,
Cc1ccc(N)c(N)c1,inactive,,inactive,inactive,inactive,,,inactive,inactive,,8.66 µM (active) and 19.3 µM (active),inactive,inactive,,,inactive,inactive,,,
Cc1ccc2c(c1N)C(=O)c1ccccc1C2=O,27 µM (active) and 27.3 µM (active),inactive,inactive,inactive,inactive,,inactive,19.1 µM (active) and 27.3 µM (active),inactive,48 µM (active) and 54.5 µM (active),4.28 µM (active) and 1.93 µM (active),inactive,inactive,,30.3 µM (active) and 48.6 µM (active),inactive,inactive,,,
